Sequences and labels used below:
B1: ATATCTTG (ssRNA)
RNA 1: GAGUUCUACAGUCCGACGAUCCCAACAUAUCUUGCACCUGGAAUUCUCGGGUGCCAA
RNA 2: UGGAGUGUGACAAUGGUGUUUG
DNA 1: GATCGTCGGACTGTAGAACTC
DNA 2: TTGGCACCCGAGAATTCCA
modifications: constant regions annealed to DNA blockers; guide miR-122 5' phosphate
B2: GCGCCTTG (ssRNA)
RNA 1: GAGUUCUACAGUCCGACGAUCCCAACGCGCCUUGCACCUGGAAUUCUCGGGUGCCAA
RNA 2: UGGAGUGUGACAAUGGUGUUUG
DNA 1: GATCGTCGGACTGTAGAACTC
DNA 2: TTGGCACCCGAGAATTCCA
modifications: constant regions annealed to DNA blockers; guide miR-122 5' phosphate
B3: ATGCTCTA (ssRNA)
RNA 1: GAGUUCUACAGUCCGACGAUCCCAACAUGCUCUACACCUGGAAUUCUCGGGUGCCAA
RNA 2: UGGAGUGUGACAAUGGUGUUUG
DNA 1: GATCGTCGGACTGTAGAACTC
DNA 2: TTGGCACCCGAGAATTCCA
modifications: constant regions annealed to DNA blockers; guide miR-122 5' phosphate
B4: GTGCCTCG (ssRNA)
RNA 1: GAGUUCUACAGUCCGACGAUCCCAACGUGCCUCGCACCUGGAAUUCUCGGGUGCCAA
RNA 2: UGGAGUGUGACAAUGGUGUUUG
DNA 1: GATCGTCGGACTGTAGAACTC
DNA 2: TTGGCACCCGAGAATTCCA
modifications: constant regions annealed to DNA blockers; guide miR-122 5' phosphate
B5: GCGTCCCG (ssRNA)
RNA 1: GAGUUCUACAGUCCGACGAUCCCAACGCGUCCCGCACCUGGAAUUCUCGGGUGCCAA
RNA 2: UGGAGUGUGACAAUGGUGUUUG
DNA 1: GATCGTCGGACTGTAGAACTC
DNA 2: TTGGCACCCGAGAATTCCA
modifications: constant regions annealed to DNA blockers; guide miR-122 5' phosphate
B6: GCGCCTCG (ssRNA)
RNA 1: GAGUUCUACAGUCCGACGAUCCCAACGCGCCUCGCACCUGGAAUUCUCGGGUGCCAA
RNA 2: UGGAGUGUGACAAUGGUGUUUG
DNA 1: GATCGTCGGACTGTAGAACTC
DNA 2: TTGGCACCCGAGAATTCCA
modifications: constant regions annealed to DNA blockers; guide miR-122 5' phosphate
B7: GCGTTTTA (ssRNA)
RNA 1: GAGUUCUACAGUCCGACGAUCCCAACGCGUUUUACACCUGGAAUUCUCGGGUGCCAA
RNA 2: UGGAGUGUGACAAUGGUGUUUG
DNA 1: GATCGTCGGACTGTAGAACTC
DNA 2: TTGGCACCCGAGAATTCCA
modifications: constant regions annealed to DNA blockers; guide miR-122 5' phosphate
B8: GCACCCTA (ssRNA)
RNA 1: GAGUUCUACAGUCCGACGAUCCCAACGCACCCUACACCUGGAAUUCUCGGGUGCCAA
RNA 2: UGGAGUGUGACAAUGGUGUUUG
DNA 1: GATCGTCGGACTGTAGAACTC
DNA 2: TTGGCACCCGAGAATTCCA
modifications: constant regions annealed to DNA blockers; guide miR-122 5' phosphate
B9: GCGTTTCG (ssRNA)
RNA 1: GAGUUCUACAGUCCGACGAUCCCAACGCGUUUCGCACCUGGAAUUCUCGGGUGCCAA
RNA 2: UGGAGUGUGACAAUGGUGUUUG
DNA 1: GATCGTCGGACTGTAGAACTC
DNA 2: TTGGCACCCGAGAATTCCA
modifications: constant regions annealed to DNA blockers; guide miR-122 5' phosphate
B10: GCACCTCG (ssRNA)
RNA 1: GAGUUCUACAGUCCGACGAUCCCAACGCACCUCGCACCUGGAAUUCUCGGGUGCCAA
RNA 2: UGGAGUGUGACAAUGGUGUUUG
DNA 1: GATCGTCGGACTGTAGAACTC
DNA 2: TTGGCACCCGAGAATTCCA
modifications: constant regions annealed to DNA blockers; guide miR-122 5' phosphate
B11: ACGTCTCG (ssRNA)
RNA 1: GAGUUCUACAGUCCGACGAUCCCAACACGUCUCGCACCUGGAAUUCUCGGGUGCCAA
RNA 2: UGGAGUGUGACAAUGGUGUUUG
DNA 1: GATCGTCGGACTGTAGAACTC
DNA 2: TTGGCACCCGAGAATTCCA
modifications: constant regions annealed to DNA blockers; guide miR-122 5' phosphate
B12: GTGCTTTA (ssRNA)
RNA 1: GAGUUCUACAGUCCGACGAUCCCAACGUGCUUUACACCUGGAAUUCUCGGGUGCCAA
RNA 2: UGGAGUGUGACAAUGGUGUUUG
DNA 1: GATCGTCGGACTGTAGAACTC
DNA 2: TTGGCACCCGAGAATTCCA
modifications: constant regions annealed to DNA blockers; guide miR-122 5' phosphate

AGO2 A367P, sequence (Q9UKV8 whole entry A367P/S387D/S824A/S828D/S831D/S834A): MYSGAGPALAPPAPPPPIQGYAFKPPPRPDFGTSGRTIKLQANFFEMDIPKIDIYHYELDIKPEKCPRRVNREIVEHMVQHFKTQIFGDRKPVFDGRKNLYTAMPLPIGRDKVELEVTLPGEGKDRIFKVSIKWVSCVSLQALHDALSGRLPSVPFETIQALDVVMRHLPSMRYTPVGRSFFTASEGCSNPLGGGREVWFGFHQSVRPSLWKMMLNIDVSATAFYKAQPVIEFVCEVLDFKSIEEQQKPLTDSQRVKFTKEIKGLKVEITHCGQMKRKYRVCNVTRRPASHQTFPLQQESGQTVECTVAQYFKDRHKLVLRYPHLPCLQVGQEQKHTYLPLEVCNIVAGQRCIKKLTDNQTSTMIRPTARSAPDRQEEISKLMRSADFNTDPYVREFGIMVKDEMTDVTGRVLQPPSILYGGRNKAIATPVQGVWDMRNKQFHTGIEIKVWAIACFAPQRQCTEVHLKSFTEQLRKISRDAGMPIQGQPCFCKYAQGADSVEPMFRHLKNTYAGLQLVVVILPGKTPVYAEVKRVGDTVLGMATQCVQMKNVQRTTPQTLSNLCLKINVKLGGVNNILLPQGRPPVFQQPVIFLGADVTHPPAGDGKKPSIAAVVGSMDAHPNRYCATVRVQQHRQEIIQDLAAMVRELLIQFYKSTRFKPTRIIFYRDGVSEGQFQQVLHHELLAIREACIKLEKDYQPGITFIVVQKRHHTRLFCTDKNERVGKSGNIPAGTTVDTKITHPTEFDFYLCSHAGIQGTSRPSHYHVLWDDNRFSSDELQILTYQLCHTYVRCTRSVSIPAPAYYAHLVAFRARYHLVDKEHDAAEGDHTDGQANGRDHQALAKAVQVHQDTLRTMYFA
AGO2 T357M, sequence (Q9UKV8 whole entry T357M/S387D/S824A/S828D/S831D/S834A): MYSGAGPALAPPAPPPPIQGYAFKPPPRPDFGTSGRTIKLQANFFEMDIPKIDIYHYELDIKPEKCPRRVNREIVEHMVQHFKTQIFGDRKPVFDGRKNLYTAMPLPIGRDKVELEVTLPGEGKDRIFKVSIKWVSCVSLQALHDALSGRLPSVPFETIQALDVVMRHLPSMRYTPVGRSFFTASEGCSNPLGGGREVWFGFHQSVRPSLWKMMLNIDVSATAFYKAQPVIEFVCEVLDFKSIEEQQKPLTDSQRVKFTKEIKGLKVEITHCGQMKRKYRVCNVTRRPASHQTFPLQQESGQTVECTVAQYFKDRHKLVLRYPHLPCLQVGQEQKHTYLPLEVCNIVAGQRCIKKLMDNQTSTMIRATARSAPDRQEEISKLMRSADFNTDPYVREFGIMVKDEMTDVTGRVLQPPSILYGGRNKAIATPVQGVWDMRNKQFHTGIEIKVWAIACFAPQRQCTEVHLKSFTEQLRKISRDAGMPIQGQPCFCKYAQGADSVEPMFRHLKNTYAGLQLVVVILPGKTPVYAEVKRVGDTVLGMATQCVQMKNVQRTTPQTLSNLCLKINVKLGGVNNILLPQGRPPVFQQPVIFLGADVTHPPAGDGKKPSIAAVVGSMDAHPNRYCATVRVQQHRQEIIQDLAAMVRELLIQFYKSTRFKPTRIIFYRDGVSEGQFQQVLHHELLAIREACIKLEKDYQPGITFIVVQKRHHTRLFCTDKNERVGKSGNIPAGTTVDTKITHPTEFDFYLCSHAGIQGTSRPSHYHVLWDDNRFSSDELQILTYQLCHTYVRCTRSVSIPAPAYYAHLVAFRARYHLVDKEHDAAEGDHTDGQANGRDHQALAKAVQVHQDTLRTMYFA
AGO2 F182del, sequence (Q9UKV8 other isoform, or with tags, fused parts or gaps S387D;S824A;S828D;S831D;S834A;del182-182): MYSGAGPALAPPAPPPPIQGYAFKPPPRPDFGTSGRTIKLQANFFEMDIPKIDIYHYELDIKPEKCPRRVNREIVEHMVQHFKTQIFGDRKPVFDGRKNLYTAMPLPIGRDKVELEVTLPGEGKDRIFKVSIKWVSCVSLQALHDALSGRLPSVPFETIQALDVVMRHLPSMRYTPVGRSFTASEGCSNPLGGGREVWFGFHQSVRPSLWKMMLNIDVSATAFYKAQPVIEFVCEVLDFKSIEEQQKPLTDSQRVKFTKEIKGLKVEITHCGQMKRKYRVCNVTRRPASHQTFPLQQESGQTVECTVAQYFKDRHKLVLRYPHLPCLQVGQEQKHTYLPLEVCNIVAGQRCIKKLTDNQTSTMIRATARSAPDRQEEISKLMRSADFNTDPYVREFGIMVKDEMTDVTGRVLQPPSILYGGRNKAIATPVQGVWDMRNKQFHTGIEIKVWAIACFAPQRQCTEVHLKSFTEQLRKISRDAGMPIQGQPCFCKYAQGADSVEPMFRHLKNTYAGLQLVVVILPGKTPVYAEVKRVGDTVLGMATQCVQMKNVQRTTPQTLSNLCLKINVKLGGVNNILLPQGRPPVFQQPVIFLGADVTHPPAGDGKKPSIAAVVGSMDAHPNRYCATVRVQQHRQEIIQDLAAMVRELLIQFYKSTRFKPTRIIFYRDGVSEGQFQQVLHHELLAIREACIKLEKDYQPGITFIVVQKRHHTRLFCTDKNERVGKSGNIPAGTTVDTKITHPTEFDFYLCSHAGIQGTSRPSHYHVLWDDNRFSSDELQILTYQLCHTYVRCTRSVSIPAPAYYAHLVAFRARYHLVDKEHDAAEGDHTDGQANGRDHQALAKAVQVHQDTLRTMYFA

The first test deals with AGO2 L192P (Homo sapiens, UniProt Q9UKV8 1-859, L192P;S387D;S824A;S828D;S831D;S834A). The test is described as follows: RNA Bind-n-Seq (nitrocellulose filter binding and sequencing); miR-122 guide loaded in AGO2; 60 min incubation; 30 mM Tris pH 8.0, 100 mM potassium acetate, 2 mM magnesium acetate, 0.5 mM TCEP, 0.005% NP-40, 0.01 mg/ml yeast tRNA; 3 nM AGO2-miR-122, 100 nM RNA library; 60; high values mean tight binding. The following applies: protein: recombinant; tags: His6 (N-terminal, pFastBac HTA). The procedure, abridged: (§1)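 Fold enrichment is each target's read fraction divided by its read fraction in the input library. Sf9 insect cells expressed His-tagged AGO2 from baculovirus; the protein was loaded with a synthetic guide RNA and purified by Ni-NTA and a biotinylated capture oligo. The bound RNA was extracted, reverse-transcribed, barcode-amplified and sequenced on Illumina.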
AGO2 L192P, sequence (Q9UKV8 whole entry L192P/S387D/S824A/S828D/S831D/S834A): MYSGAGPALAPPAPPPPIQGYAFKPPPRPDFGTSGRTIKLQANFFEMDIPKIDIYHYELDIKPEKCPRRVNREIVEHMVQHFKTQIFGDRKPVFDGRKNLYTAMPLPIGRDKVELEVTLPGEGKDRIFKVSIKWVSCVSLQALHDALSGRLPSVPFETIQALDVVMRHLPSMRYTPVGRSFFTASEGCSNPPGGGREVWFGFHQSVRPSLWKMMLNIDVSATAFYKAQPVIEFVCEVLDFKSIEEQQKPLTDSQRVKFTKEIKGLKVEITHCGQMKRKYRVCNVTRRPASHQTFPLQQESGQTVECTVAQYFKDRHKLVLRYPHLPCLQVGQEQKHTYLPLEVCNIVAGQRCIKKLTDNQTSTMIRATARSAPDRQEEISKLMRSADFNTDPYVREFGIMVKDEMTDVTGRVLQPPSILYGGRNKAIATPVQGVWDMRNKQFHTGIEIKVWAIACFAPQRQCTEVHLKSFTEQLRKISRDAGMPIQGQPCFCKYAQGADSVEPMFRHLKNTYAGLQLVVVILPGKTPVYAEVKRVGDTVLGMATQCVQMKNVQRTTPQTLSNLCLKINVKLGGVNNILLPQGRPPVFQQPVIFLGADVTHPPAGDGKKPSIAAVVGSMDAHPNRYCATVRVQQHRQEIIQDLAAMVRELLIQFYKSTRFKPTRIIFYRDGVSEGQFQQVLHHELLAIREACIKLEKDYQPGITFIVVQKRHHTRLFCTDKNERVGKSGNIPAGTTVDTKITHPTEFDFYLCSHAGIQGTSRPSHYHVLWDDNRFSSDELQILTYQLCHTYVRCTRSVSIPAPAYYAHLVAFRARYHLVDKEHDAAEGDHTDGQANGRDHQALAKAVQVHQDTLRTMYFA
Consider B1, for which the binding signal was 0.409 fold enrichment over input.
Same read-out and setting: with B2 the figure was 0.365 fold enrichment over input; with B3, 0.443 fold enrichment over input.
Consider B4, for which the binding signal was 0.431 fold enrichment over input.
Regarding B5, the binding signal was 0.366 fold enrichment over input.
Still for that read-out and setting: as for B6, the figure is 0.37 fold enrichment over input; as for B7, 0.484 fold enrichment over input; as for B8, 0.515 fold enrichment over input.
On to B9, for which the binding signal is 0.361 fold enrichment over input.
B10: the binding signal was 0.381 fold enrichment over input.
Regarding B11, the binding signal is 0.32 fold enrichment over input.
For the molecule B12, the binding signal was 0.489 fold enrichment over input.

The next test addresses AGO2 A367P (Homo sapiens, UniProt Q9UKV8 1-859, A367P;S387D;S824A;S828D;S831D;S834A). The test is described as above. The following applies: protein: recombinant; tags: His6 (N-terminal, pFastBac HTA). The essentials: as §1
B1: the binding signal is 0.138 fold enrichment over input.
In the case of B2, the binding signal is 0.15 fold enrichment over input.
Take B3: the binding signal is 0.171 fold enrichment over input.
Turning to B4, the binding signal was 0.162 fold enrichment over input.
For B5, the binding signal was 0.15 fold enrichment over input.
For the molecule B6, the binding signal was 0.145 fold enrichment over input.
As for B7, the binding signal was 0.173 fold enrichment over input.
On to B8, for which the binding signal was 0.214 fold enrichment over input.
For the molecule B9, the binding signal is 0.139 fold enrichment over input.
In the case of B10, the binding signal was 0.15 fold enrichment over input.
Take B11: the binding signal was 0.146 fold enrichment over input.
As for B12, the binding signal was 0.185 fold enrichment over input.

The target of a further test is AGO2 T357M (Homo sapiens, UniProt Q9UKV8 1-859, T357M;S387D;S824A;S828D;S831D;S834A). The description is as above. The following applies: protein: recombinant; tags: His6 (N-terminal, pFastBac HTA). The essentials:
as §1
As to B1, the binding signal was 0.513 fold enrichment over input.
The same measure, in the same setting: as for B2, the figure is 0.532 fold enrichment over input; as for B3, 0.526 fold enrichment over input.
The same measure, in the same setting: with B4 the figure was 0.57 fold enrichment over input; with B5, 0.539 fold enrichment over input.
The same measure, in the same setting: as for B6, the figure is 0.55 fold enrichment over input.
B7: the binding signal is 0.582 fold enrichment over input.
Consider B8, for which the binding signal was 0.601 fold enrichment over input.
As for B9, the binding signal is 0.534 fold enrichment over input.
Consider B10, for which the binding signal is 0.508 fold enrichment over input.
Still for that read-out and setting: with B11 the figure was 0.421 fold enrichment over input; with B12, 0.644 fold enrichment over input.

A further test has as its target AGO2 F182del (Homo sapiens, UniProt Q9UKV8 1-859, S387D;S824A;S828D;S831D;S834A;del182-182). The test is described as above. The following applies: protein: recombinant; tags: His6 (N-terminal, pFastBac HTA). The procedure, abridged:
as §1
As for B8, the binding signal was 0.327 fold enrichment over input.
